Screens: PubChem, National Center for Advancing Translational Sciences (NCATS)
NS1 function inh: qHTS Assay for Inhibitors of Influenza NS1 Protein Function; 270,000 tested, 0.4% active; AID 2326, 2010; Potency, µM (highest dose often 46.1 µM), inactives show top-dose activity, positive = more growth; calls by dose curve; further: potency means the concentration at half of the fitted maximal effect; actives are rising curves; nearly all actives have a fitted effect of over 50% in size
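OD600 was taken as the measure of yeast growth restored by compound in an NS1-expressing S. cerevisiae strain. Cells had been washed out of glucose medium and diluted 1:100 into galactose -URA medium, pH 6.0.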
SARS PLpro yeast-1: qHTS of Yeast-based Assay for SARS-CoV PLP | S. cerevisiae expressing SARS-CoV PLpro, growth rescue | Potency, µM (titrated, usually from 32.9 µM), for inactives: at the top dose activity, positive = growth rescue, hits mostly activators | 330,000 tested, 0.19% active; calls by dose curve; further: potency means the concentration at half of the fitted maximal effect; 0% is about no effect; nearly all actives have a fitted effect of over 55% in size
AmpC inh detg: qHTS Inhibitors of AmpC Beta-Lactamase (assay with detergent); AID 485294, 2010; AmpC hydrolysis of nitrocefin, absorbance 480 nm, 0.01% Triton; P00811; Potency, µM (top dose mostly 114 µM), for the others: top-dose activity change, negative = inhibition, most hits filed as inhibitors; 370,000 tested, 0.041% active;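 further: potency means the concentration at half of the fitted maximal effect; 0% = no-compound wells and -100% = no-enzyme wells; nearly all actives have a fitted effect of over 25% in size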
Target sequence (P00811 whole entry, looked up): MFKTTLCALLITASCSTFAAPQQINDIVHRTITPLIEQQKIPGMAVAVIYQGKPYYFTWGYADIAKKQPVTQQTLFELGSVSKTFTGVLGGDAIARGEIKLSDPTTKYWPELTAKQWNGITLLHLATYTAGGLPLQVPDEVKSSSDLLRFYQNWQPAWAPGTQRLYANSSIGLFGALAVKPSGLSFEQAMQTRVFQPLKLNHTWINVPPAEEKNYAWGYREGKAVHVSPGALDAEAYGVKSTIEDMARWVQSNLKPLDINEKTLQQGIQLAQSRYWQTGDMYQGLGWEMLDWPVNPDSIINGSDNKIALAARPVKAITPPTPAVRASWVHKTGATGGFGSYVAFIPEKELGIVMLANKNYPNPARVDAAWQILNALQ
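AmpC (5.3 nM in the dispensed reagent) in 20 mM phosphate pH 7.0 with 0.01% (detergent screen) or 0.0001% Triton X-100 was preincubated with compounds for 15 min at room temperature. Nitrocefin was then added from an 800 uM solution, and hydrolysis was followed at 480 nm.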
AmpC no deterg: qHTS Inhibitors of AmpC Beta-Lactamase (assay without detergent); 330,000 tested, 0.52% active; P00811; Potency, µM (titrated, usually from 57.1 µM), without a hit: top-dose activity change, negative = inhibition, most hits filed as inhibitors; AmpC nitrocefin hydrolysis, absorbance 480 nm, 0.0001% Triton;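 further: potency means the concentration at half of the fitted maximal effect; plate controls were no compound for no effect and no enzyme for full effect; nearly all actives have a fitted effect of over 20% in size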
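20 mM phosphate pH 7.0 + 0.01% (detergent screen) or 0.0001% Triton X-100; 5.3 nM AmpC reagent; cpd preinc 15 min RT; nitrocefin (800 uM stock) to start; A480 q20 s × 4 min; Activity was normalised to no-enzyme and no-compound control wells.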
AMA1-RON2 inh: qHTS for Inhibitors of AMA1-RON; Towards Development of Antimalarial Drug Lead: Primary Screen; Plasmodium falciparum AMA1 (3D7) - RON2 peptide interaction; AlphaScreen AMA1-biotinylated RON2 peptide binding; Potency, µM (top dose mostly 58.2 µM), inactives show top-dose activity change, negative = inhibition, most hits filed as inhibitors; 360,000 tested, 0.2% active; AID 720542, 2013;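 further: potency means the concentration at half of the fitted maximal effect; 0% = vehicle wells and -100% = peptide control; nearly all actives have a fitted effect of over 45% in size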
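AMA1 (3D7) with his tag at 25 nM final met compounds first, then biotinylated RON2 peptide at 25 nM; detection used donor plus acceptor beads, 10 µg/mL apiece, read by AlphaScreen after 30 min at room temperature.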
NS1 inh valid: Assay for Inhibitors of Influenza NS1 Protein Function: Hit Validation. activity change, negative = inhibition, % at 32.9 µM. shares compounds with NS1 function inh. influenza NS1 function cell assay, 15-point titration. 1,400 tested, under 10 active; calls by dose curve; further: 0% is about no effect
SARS PLpro yeast-2: qHTS of Yeast-based Assay for SARS-CoV PLP: Hit Validation. shares compounds with SARS PLpro yeast-1. yeast expressing SARS-CoV PLpro, growth phenotype rescue. calls only. 1,000 tested, 19% active. AID 652038, 2013; call rule not given here
Active calls of the source: *; i = inactive; ? = inconclusive; . = no result shown; + = active, no number; [ ] = another dose, or the depositor's remark. Hits are enriched below; roughly 0.99% of the tested compounds scored in any of these assays. Unless noted, the call rests on the fitted dose curve; in most records, active means well fitted curve in the direction sought with a large enough effect; inconclusive means small, poorly fitted or top-dose-only effect, or another doubt; inactive means no such curve, though single readings can be large; an effect the other way counts as inactive or inconclusive.

SMILES	NS1 function inh	SARS PLpro yeast-1	AmpC inh detg	AmpC no deterg	AMA1-RON2 inh	SARS PLpro yeast-2	others
COc1ccc(Br)c(/C=N/NC(=O)COc2ccc(-c3ccccc3)cc2)c1	?	.	3%	.	-4%	.	NS1 inh valid=-12
Cc1cc(SC#N)cc(C)c1NC(=O)CCl	-3%	.	-2%	-5%	4%	i
CCCOc1ccc(C2NC(=S)NC(C)=C2C(=O)c2ccccc2)cc1OC (stereo not given)	10%	0%	-10%	?	13%	.
Cc1cc(NC(=O)CSc2nnc(-c3cccs3)n2N)no1	?	9%	3%	-5%	9%	.	NS1 inh valid=-7
Cc1cc(/C=N/NC(N)=S)c(C)n1-c1ccc(Cl)c(Cl)c1	23%	?	-2%	?	40%	i
Cc1c([C@@H](C)C2NC[C@H](C)C[C@@H]2O)ccc2c1C[C@@H]1[C@H]2CC=C2C[C@@H](O)CC[C@@]21C (stereo not given in full)	-3%	.	.	.	.	.
Cc1ccc(C)c(N2CC(=O)N(c3cc(C)ccc3C)CC2=O)c1	2%	?	?	-9%	-10%	i
CC(C)COc1ccc(-c2nn(-c3ccccc3)cc2C(=O)Nc2nccs2)cc1	11µM*	?	-1%	-21%	43%	+	NS1 inh valid=0
COc1cc(/C=N/NC(=O)CN(CCc2ccccc2)S(=O)(=O)c2ccc(NC(C)=O)cc2)cc(OC)c1OC	26%	-1%	-1%	147%	-5%	.
COc1ccc(OC(=O)c2ccncc2)cc1	?	?	-9%	-12%	6%	i	NS1 inh valid=-2
COc1ccc(CCNC(=O)Cn2nc(C)n3c(cc4occc43)c2=O)cc1OC	.	.	-9%	.	.	.
Cc1noc(C)c1S(=O)(=O)Nc1ccc2c(c1)C(=O)N([C@H](C)CO)C[C@H](C)[C@@H](CN(C)C(=O)Nc1ccccc1)O2	.	2%	.	-10%	-3%	.
Cc1cccc(-n2c(O)c(/C=N/NC(=O)c3ccccc3Cl)c3ccccc3c2=O)n1	?	14µM*	-12%	-28%	-26%	i
Cc1ccc(S(=O)(=O)N(C)C[C@@H]2Oc3ccc(NC(=O)Nc4cccc5ccccc45)cc3C(=O)N([C@H](C)CO)C[C@H]2C)cc1	.	5µM*	.	54%	-12%	i
C/C(=N\NC(=O)c1ccccc1O)c1cccc(NC(=O)c2ccccc2)c1	-33%	-1%	-14%	-56%	2%	.
COc1ccc(C(=O)Nc2ccc(Cl)c(S(=O)(=O)Nc3ccccc3OC)c2)cc1	28%	?	-2%	-5%	-7%	?
CC(C)C1Oc2ccccc2N(CC(=O)N(Cc2ccccn2)CC2CCCO2)C1=O (stereo not given)	-4%	1.8µM*	?	91%	-5%	i
Oc1[nH]c2ccccc2c1N=Nc1ccc(F)cc1	8%	-22%	-1%	-47%	7%	.
CN(C)c1ccc(-c2nc3ccccn3c2/N=C/c2ccc(Br)cc2)cc1	28%	.	-1%	0%	?	i
O=C(c1cccc(Cl)c1)N1c2ncnn2C2(CCCCC2)[C@@H]2CCCC[C@@H]21	.	.	14%	.	.	.
O=C(COc1ccccc1)Nc1nnc2n1CCS2	.	.	2%	.	.	.
CCC1CN(C(=O)N2CCC(C(=O)Nc3cc(C)ccc3C)CC2)c2ccccc2O1 (stereo not given)	.	.	0%	.	.	.
COc1ccc(S(=O)(=O)/N=C2/NC(=O)/C(=C/c3ccco3)S2)cc1	-2%	-31%	-4%	-26%	-13%	.
CCC1(c2ccccc2)NC(=S)N(c2cccc(C)c2C)N1 (stereo not given)	6%	3.2µM*	-9%	-57%	83%	?
COc1ccc(N(CN2C(=O)c3ccccc3C2=O)C(=O)COc2ccc(Cl)cc2Cl)cc1	-14%	13µM*	-10%	-7%	-5%	i
SMILES	NS1 function inh	SARS PLpro yeast-1	AmpC inh detg	AmpC no deterg	AMA1-RON2 inh	SARS PLpro yeast-2	others
Cc1c(Cl)c([N+](=O)[O-])nn1CC(=O)N1CCCC1	?	24%	-13%	5%	-1%	.	NS1 inh valid=6
CN(C)/C=C1\SC(=S)N(c2ccc(Br)cc2)C1=O	?	-4%	0%	-44%	-11%	.	NS1 inh valid=-10
Cc1ccc(C(NC(=O)C(C)C)c2cc([N+](=O)[O-])c3cccnc3c2O)cc1 (stereo not given)	4%	?	-6%	-40%	24%[2.32 µM]	?
COc1ccc(C(c2nnnn2Cc2ccccc2)N2CCN(c3nc4ccccc4s3)CC2)cc1OC (stereo not given)	28%	-5%	3%	120%	?	.
Cc1ccc(C(C)C)c(OCc2ccc(C(=O)N/N=C/c3cccc(O)c3O)cc2)c1	-32%	2.8µM*	-10%	8.9µM*	41%	?
COc1cc([N+](=O)[O-])cc(/C=N/NC(=O)C(C)Nc2cccc(C)c2)c1O (stereo not given)	-2%	?	-5%	-27%	72%	?
O=S(=O)(NCc1cn2ccsc2n1)c1cccs1	10%	5%	-9%	-10%	-4%	.
Cc1nc(-n2nc(C)c(Cc3ccc(Cl)cc3)c2C)sc1C(=O)N1CCC(C)CC1	.	.	1%	.	.	.
CCc1ccc(NC(=O)c2cc3c(COC(C)=O)cnc(C)c3oc2=O)cc1	.	.	2%	.	.	.
CCN(CC)S(=O)(=O)c1ccc(N2CCOCC2)c(NC(=O)c2ccccc2)c1	-27%	16%	-13%	22%	-10%	.
CCCCOC(=O)c1ccc(NC(=O)Cn2nnc3sc4c(c3c2=O)CCCC4)cc1	.	.	23%	.	.	.
COc1cccc(CNC(=O)C(C)n2ncn3cccc3c2=O)c1OC (stereo not given)	.	.	-11%	.	.	.
CC[C@@H](C)[C@H]1O[C@]2(CC[C@@H]1C)C[C@@H]1C[C@@H](C/C=C(\C)[C@@H](O[C@H]3C[C@H](OC)[C@@H](O[C@H]4C[C@H](OC)[C@@H](O)[C@H](C)O4)[C@H](C)O3)[C@@H](C)/C=C/C=C3\CO[C@@H]4[C@H](O)C(C)=C[C@@H](C(=O)O1)[C@]34O)O2	7.1µM*	.	.	.	.	.	NS1 inh valid=-1
O=C(/C=C/c1ccco1)Oc1cc(Br)cc(/C=N/NC(=O)c2ccccc2O)c1	18%	.	-11%	-32%	10%	i
Cc1ccc(-n2nnnc2SCC(=O)c2cc(C)n(-c3cc(C)on3)c2C)c(C)c1	?	11%	-13%	-1%	-6%	.	NS1 inh valid=-15
CC(C)CC(=O)Nc1ccc(C(=O)Cn2nc(C(=O)O)c3ccccc3c2=O)cc1	-1%	13µM*	?	-23%	5%	i
CN1OC2C(=O)N(c3ccccc3)C(=O)C2C1c1ccc(F)cc1 (stereo not given)	?	?	0%	67%	11%	i	NS1 inh valid=12
Cc1cc(C)c2sc(NNC(=O)c3ccc(S(=O)(=O)N4CCc5ccccc5C4)cc3)nc2c1	11µM*	7.9µM*	-19%	3.5µM*	38%	+	NS1 inh valid=6
